Inhibition data for 1 compound are collected here from ChEMBL document CHEMBL1961873, “Compounds: GSK PKIS; Assays: Nanosyn kinase panel” (2012).

Test [1] deals with Sphingosine kinase 1 (Homo sapiens) (UniProt Q9NYA1). The following applies: at 1 µM.
Test [2] concerns the target T1, Sphingosine kinase 2 (Homo sapiens) (UniProt Q9NRA0).
T1 sequence (whole entry): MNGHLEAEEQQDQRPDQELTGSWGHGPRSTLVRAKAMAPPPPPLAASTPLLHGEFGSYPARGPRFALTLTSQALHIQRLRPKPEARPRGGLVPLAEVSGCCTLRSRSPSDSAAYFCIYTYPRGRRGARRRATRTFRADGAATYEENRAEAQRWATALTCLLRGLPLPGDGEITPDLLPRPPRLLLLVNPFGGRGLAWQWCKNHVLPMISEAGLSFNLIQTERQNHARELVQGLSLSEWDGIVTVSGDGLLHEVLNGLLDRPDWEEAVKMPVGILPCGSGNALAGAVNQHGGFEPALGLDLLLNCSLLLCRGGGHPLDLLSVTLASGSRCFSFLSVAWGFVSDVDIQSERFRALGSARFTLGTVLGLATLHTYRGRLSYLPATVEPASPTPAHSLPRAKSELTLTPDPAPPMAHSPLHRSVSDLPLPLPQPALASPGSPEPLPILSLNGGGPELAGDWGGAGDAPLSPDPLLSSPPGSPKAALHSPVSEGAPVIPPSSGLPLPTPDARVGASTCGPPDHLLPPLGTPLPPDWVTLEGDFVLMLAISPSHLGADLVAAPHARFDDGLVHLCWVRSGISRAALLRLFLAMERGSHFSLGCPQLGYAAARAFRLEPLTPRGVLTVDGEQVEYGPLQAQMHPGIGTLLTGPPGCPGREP
The following applies: at 0.1 µM.

Test [3] deals with T1, Sphingosine kinase 2 (Homo sapiens). The following applies: at 1 µM.
The target of test [4] is Casein kinase II subunit alpha (Homo sapiens) (UniProt P68400). The following applies: at 0.1 µM.
Casein kinase II subunit alpha (Homo sapiens), sequence (P68400 whole entry, looked up): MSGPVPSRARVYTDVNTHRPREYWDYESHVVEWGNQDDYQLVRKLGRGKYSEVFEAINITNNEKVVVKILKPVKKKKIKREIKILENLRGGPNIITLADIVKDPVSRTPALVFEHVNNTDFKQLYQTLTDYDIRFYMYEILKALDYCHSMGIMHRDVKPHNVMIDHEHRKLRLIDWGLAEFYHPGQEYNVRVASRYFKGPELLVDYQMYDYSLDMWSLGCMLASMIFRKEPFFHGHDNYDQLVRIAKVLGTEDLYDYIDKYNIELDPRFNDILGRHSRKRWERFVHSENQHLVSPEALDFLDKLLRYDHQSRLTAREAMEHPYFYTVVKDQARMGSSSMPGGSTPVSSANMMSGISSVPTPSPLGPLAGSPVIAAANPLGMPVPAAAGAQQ
The target is the same in test [5]. The following applies: at 1 µM.
Test [6] deals with T2, Inhibitor of nuclear factor kappa-B kinase subunit alpha (Homo sapiens) (UniProt O15111).
T2 sequence (whole entry): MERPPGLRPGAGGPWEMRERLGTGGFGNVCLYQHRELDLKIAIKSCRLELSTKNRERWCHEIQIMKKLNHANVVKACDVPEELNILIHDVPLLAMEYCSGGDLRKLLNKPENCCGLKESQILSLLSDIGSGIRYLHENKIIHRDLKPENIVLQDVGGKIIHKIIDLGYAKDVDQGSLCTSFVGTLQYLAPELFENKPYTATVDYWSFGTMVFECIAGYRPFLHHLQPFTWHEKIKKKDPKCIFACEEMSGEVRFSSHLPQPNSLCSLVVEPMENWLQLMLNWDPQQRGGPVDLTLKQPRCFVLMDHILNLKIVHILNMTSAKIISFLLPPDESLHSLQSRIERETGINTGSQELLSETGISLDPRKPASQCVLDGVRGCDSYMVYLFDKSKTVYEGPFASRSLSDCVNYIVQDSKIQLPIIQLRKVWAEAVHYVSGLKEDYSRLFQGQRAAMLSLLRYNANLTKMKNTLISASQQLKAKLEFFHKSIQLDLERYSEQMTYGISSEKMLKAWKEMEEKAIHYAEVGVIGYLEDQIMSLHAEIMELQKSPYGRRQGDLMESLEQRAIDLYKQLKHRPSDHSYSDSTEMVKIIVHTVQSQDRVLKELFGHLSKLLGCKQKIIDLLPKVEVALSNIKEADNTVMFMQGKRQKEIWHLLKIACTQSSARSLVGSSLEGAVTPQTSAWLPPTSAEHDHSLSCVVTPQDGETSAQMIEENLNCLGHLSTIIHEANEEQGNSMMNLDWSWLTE
The following applies: at 0.1 µM.

Test [7] deals with T2, Inhibitor of nuclear factor kappa-B kinase subunit alpha (Homo sapiens). The following applies: at 1 µM.
The target in test [8] is T3, Inhibitor of nuclear factor kappa-B kinase subunit beta (Homo sapiens) (UniProt O14920).
T3 sequence (whole entry): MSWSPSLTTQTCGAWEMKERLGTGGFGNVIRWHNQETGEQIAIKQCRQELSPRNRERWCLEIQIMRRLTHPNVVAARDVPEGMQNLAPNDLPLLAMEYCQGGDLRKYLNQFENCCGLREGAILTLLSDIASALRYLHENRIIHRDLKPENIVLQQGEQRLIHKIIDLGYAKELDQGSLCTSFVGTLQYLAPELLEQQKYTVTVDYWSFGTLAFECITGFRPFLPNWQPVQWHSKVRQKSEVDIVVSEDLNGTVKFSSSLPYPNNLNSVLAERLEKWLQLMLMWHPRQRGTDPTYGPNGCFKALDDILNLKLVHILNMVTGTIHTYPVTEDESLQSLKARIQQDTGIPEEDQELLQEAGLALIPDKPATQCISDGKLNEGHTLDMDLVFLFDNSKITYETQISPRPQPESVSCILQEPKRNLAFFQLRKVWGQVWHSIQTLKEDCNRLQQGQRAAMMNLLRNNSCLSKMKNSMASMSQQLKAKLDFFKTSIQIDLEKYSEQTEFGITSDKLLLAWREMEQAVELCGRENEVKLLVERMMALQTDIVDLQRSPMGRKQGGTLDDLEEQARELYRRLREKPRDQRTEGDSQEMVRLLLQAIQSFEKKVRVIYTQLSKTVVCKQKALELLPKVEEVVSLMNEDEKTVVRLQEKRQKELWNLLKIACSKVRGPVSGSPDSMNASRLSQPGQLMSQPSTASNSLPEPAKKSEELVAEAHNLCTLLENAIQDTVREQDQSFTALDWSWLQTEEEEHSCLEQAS
The following applies: at 0.1 µM.

The target of test [9] is T3, Inhibitor of nuclear factor kappa-B kinase subunit beta (Homo sapiens). The following applies: at 1 µM.
Test [10] deals with T4, Inhibitor of nuclear factor kappa-B kinase subunit epsilon (Homo sapiens) (UniProt Q14164).
T4 sequence (whole entry): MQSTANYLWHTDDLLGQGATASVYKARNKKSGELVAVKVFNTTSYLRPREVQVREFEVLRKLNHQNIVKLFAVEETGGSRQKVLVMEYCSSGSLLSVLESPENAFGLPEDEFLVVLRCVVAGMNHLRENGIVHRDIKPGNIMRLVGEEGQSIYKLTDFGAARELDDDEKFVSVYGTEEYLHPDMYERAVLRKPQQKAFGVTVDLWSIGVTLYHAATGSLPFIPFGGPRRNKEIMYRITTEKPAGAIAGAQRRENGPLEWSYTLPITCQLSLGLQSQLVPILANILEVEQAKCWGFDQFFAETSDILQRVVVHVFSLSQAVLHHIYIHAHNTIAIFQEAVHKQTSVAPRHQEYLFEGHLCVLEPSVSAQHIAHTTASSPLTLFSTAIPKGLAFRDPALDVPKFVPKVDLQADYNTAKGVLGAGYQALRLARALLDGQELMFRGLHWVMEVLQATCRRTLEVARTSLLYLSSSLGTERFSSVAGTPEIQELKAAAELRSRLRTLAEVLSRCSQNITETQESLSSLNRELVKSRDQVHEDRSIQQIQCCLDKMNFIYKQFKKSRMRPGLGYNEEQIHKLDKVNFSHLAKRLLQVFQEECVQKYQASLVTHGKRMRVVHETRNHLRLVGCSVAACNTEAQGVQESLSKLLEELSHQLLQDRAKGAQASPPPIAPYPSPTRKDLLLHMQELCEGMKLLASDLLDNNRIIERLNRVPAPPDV
The following applies: at 0.1 µM.

Test [11] addresses T4, Inhibitor of nuclear factor kappa-B kinase subunit epsilon (Homo sapiens). The following applies: at 1 µM.
The target of test [12] is T5, Serine/threonine-protein kinase Nek1 (Homo sapiens) (UniProt Q96PY6).
T5 sequence (whole entry): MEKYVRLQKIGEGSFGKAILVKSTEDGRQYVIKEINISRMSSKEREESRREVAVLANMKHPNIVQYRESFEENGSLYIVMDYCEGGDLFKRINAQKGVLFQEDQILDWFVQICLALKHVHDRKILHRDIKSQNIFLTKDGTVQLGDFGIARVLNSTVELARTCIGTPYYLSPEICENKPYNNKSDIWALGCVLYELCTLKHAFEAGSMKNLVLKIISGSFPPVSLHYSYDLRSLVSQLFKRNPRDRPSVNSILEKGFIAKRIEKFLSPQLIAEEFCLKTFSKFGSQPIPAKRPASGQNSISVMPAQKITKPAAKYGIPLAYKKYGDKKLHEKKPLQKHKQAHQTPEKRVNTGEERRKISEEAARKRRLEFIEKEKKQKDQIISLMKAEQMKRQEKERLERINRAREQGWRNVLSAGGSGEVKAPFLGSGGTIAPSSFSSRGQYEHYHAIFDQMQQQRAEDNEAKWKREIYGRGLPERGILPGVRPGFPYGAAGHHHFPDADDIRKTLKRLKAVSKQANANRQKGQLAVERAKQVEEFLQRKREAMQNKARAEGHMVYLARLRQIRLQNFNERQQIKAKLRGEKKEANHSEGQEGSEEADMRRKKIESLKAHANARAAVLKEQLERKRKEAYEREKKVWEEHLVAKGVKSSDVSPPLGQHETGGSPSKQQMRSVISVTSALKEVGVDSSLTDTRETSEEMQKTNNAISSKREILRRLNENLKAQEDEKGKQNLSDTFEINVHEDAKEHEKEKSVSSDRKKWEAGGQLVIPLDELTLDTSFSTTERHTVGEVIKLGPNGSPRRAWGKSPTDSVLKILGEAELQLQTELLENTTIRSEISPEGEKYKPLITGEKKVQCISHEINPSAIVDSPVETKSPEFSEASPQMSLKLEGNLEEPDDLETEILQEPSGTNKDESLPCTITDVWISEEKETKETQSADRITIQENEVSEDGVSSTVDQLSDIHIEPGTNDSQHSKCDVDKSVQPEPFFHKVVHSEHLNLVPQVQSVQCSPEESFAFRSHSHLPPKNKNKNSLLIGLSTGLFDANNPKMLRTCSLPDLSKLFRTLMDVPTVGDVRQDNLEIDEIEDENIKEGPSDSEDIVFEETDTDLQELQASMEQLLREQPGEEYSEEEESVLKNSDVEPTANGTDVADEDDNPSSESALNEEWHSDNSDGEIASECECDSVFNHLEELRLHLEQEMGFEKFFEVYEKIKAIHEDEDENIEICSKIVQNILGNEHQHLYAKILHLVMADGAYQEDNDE
The following applies: at 0.1 µM.

Test [13] concerns the target T5, Serine/threonine-protein kinase Nek1 (Homo sapiens). The following applies: at 1 µM.
The target in test [14] is T6, Serine/threonine-protein kinase Nek2 (Homo sapiens) (UniProt P51955).
T6 sequence (whole entry): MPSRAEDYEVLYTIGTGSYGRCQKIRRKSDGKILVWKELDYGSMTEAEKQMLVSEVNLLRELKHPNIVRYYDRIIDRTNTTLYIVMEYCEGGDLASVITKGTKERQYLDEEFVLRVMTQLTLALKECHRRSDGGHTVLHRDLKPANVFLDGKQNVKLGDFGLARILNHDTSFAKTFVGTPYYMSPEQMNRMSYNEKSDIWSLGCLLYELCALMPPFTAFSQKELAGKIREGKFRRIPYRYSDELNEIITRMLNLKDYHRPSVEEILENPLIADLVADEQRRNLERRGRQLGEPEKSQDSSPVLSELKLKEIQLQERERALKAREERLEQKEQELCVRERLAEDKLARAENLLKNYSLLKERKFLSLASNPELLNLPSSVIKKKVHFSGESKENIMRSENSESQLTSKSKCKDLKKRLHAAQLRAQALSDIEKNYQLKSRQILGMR
The following applies: at 0.1 µM.

In test [15] the target is T6, Serine/threonine-protein kinase Nek2 (Homo sapiens). The following applies: at 1 µM.
In test [16] the target is Serine/threonine-protein kinase Nek6 (Homo sapiens) (UniProt Q9HC98). The following applies: at 0.1 µM.
Serine/threonine-protein kinase Nek6 (Homo sapiens), sequence (Q9HC98 whole entry): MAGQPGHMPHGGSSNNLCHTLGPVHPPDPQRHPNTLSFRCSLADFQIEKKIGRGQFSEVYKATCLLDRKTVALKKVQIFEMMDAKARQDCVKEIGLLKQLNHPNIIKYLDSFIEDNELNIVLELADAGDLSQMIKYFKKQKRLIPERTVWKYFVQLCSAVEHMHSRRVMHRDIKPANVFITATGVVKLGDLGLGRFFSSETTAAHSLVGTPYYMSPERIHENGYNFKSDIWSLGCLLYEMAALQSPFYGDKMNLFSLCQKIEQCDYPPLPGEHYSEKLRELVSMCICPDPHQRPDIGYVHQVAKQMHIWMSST
The target is the same in test [17]. The following applies: at 1 µM.
In test [18] the target is Serine/threonine-protein kinase Nek7 (Homo sapiens) (UniProt Q8TDX7). The following applies: at 0.1 µM.
Serine/threonine-protein kinase Nek7 (Homo sapiens), sequence (Q8TDX7 whole entry, looked up): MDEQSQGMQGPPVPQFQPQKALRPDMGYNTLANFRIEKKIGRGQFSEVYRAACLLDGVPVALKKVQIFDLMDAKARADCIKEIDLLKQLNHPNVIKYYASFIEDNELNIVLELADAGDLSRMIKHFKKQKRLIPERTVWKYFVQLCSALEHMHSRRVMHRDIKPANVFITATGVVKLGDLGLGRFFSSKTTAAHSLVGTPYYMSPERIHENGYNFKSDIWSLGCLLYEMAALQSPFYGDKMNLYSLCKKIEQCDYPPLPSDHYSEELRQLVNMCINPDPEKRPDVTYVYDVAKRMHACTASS
Test [19] shares this target. The following applies: at 1 µM.
The target in test [20] is T7, Serine/threonine-protein kinase Nek9 (Homo sapiens) (UniProt Q8TD19).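 Note: reported value is the mean percent inhibition of NEK9.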
T7 sequence (whole entry): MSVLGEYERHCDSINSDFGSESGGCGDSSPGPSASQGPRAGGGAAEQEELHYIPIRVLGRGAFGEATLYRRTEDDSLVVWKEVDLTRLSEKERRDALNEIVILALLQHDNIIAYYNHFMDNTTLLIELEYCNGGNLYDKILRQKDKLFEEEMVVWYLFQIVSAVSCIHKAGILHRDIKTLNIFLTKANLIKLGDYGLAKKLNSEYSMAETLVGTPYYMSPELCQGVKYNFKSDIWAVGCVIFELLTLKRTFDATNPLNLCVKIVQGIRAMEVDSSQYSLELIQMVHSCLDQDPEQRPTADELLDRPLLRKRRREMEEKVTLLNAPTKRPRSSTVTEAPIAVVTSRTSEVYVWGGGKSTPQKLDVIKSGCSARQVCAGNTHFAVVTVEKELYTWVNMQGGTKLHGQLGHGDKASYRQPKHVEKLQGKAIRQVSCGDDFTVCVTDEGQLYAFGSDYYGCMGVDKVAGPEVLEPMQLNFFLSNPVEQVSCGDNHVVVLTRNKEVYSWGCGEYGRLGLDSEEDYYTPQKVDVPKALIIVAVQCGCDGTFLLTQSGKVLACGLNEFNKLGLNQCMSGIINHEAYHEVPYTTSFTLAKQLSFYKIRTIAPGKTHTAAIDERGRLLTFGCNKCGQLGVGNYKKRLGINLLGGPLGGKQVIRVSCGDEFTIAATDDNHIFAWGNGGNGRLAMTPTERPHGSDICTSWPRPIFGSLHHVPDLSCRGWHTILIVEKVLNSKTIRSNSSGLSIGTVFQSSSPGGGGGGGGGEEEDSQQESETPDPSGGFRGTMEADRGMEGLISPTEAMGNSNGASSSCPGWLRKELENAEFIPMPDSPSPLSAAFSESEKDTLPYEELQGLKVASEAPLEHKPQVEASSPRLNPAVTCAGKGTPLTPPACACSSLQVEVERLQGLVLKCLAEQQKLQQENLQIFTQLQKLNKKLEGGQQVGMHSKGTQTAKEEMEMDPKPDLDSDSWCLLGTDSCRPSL
The following applies: at 0.1 µM.

Each structure is given as a SMILES string.

Sphingosine kinase 1 (Homo sapiens), sequence (Q9NYA1 whole entry): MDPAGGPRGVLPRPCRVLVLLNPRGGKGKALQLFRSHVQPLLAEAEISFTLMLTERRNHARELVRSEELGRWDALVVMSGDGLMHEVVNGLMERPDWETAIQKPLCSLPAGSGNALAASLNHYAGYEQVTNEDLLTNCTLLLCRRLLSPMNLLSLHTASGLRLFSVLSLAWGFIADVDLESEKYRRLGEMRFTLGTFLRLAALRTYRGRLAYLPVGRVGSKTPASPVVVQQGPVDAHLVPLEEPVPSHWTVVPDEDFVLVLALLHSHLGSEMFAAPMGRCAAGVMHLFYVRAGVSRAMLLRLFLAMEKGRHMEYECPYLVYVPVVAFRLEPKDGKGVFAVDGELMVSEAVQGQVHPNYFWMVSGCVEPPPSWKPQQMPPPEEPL

Take `CCS(=O)(=O)c1ccc(OC)c(Nc2ncc(-c3cccc(F)c3)o2)c1`: the inhibition in test [1] was 0.12%; in [2] it was -0.46%; in test [3], 0%; in [4], 15.4%; in test [5] it was 46.8%; in [6], 9.53%. For the same compound, the inhibition in [7] was 11%; in [8], 6.88%; in test [9], 9.91%; in test [10] it was 10.8%; in [11] it was 8.87%; in test [12] it was 4.05%. Also, the inhibition in [13] is 5.27%; in [14], 6.14%; in test [15], 7.08%; in test [16], -1.8%; in [17] it was 1.24%; in test [18] it was 4.07%. Further, the inhibition in test [19] was 0.27%; in test [20] it was 7.49%.
